Records with an inconclusive call do not appear. Values without a mark were called inactive. Calls of active or inactive are those of the source. The call rests on the fitted dose curve; in most records, active means well fitted inhibition curve with a large enough effect; inconclusive means small, poorly fitted or top-dose-only effect; inactive means flat fitted curve, though single readings scatter.
Potency means the concentration at half of the fitted maximal effect.

For one assay, the system named is CP250. Nature of the assay: qHTS profiling for inhibitors of Plasmodium falciparum proliferation (AID 504749). Further: nearly all actives have a fitted effect of over 60% in size.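 On activity, negative = inhibition: 0% = DMSO vehicle and full inhibition = artemisinin control.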 As to conditions: P. falciparum in erythrocytes, SYBR Green DNA, 72 h; series mostly up to 28.7 µM; activity, negative = inhibition: at the top concentration. The essentials:
(§1)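 SYBR Green fluorescence of parasite DNA, read after lysis and overnight dark incubation, measured growth over 72 h in erythrocyte culture at 0.3% parasitemia and 2.5% hematocrit. Data normalised to DMSO and 0.29 uM artemisinin, with plate-drift correction.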
On to `CN1CCN(C2=Nc3ccccc3Sc3ccc(Cl)cc32)CC1`, for which the “activity, negative = inhibition” value is -1.89%.
On the same count and under the same terms, the result for `CN1CCN(c2cc3c(cc2F)c(=O)c(C(=O)O)cn3-c2ccc(F)cc2)CC1` reads -15.5%; that for `NCc1ccccc1Sc1ccccc1CO`, -5.35%.
In the case of `O=C(c1ccc(F)cc1)C1CCN(CCn2c(=S)[nH]c3ccccc3c2=O)CC1`, the Potency is 10 µM (active).
In the case of `NC1CCN(c2nc3c(cc2F)c(=O)c(C(=O)O)cn3-c2ccc(F)cc2F)C1` (stereo not given), the “activity, negative = inhibition” value is -29.5%.
As for `CN1CCN(c2c(F)cc3c(=O)c(C(=O)O)cn4c3c2SCC4)CC1`, the “activity, negative = inhibition” value is -22.5%.
The same measure, in the same setting: the result for `COc1ccc(C(=O)c2ccccc2O)c(O)c1` reads 0.472% [at 12.8 µM].
The same measure, in the same setting: with `CCc1ccc(C(=O)C(C)CN2CCCCC2)cc1` (stereo not given) the figure was 0.553%; with `C#C[C@]1(O)CC[C@H]2[C@@H]3CCC4=CC(=O)CC[C@@H]4[C@H]3CC[C@@]21CC`, 3.52%.
With `NC(N)=NN=C(/C=C/c1ccc([N+](=O)[O-])o1)/C=C/c1ccc([N+](=O)[O-])o1`, the Potency was 11.2 µM (active).
Take `FC1(F)C(F)(F)C(F)(F)C2(F)C(F)(F)C(F)(F)C(F)(F)C(F)(F)C2(F)C1(F)F` (stereo not given): the “activity, negative = inhibition” value is 0.797%.
On the same count and under the same terms, the result for `CCCc1ncc(C[n+]2ccccc2C)c(N)n1` reads -1.91% [at 12.8 µM]; that for `O=C(O)C1(C(=O)O)CCC1.[NH2-].[NH2-].[Pt+2]`, 4.59%.
On the same count and under the same terms, with `Cc1cc(CC(=O)O)c(C)n1-c1ccc(Cl)cc1` the figure was -4.98%; with `O=C(Oc1cccc2cccnc12)c1ccccc1`, -0.469%.
With `CN(C)C(=O)Nc1ccc(Cl)c(Cl)c1`, the “activity, negative = inhibition” value was -29.1%.
Still for that read-out and setting: with `C[N+]1(C)CCC(=C(c2ccccc2)c2ccccc2)CC1` the figure was -16.2% [at 12.8 µM].
With `Cc1ccc(O)c([C@H](CCN(C(C)C)C(C)C)c2ccccc2)c1`, the Potency was 11.2 µM (active).
As to `O=C(O)c1ccc(S(=O)(=O)N(Cl)Cl)cc1`, the “activity, negative = inhibition” value was 11.4%.
Same read-out and setting: the result for `CN(C)CCC[C@@]1(c2ccc(F)cc2)OCc2cc(C#N)ccc21` reads -10.3%; that for `N=C(N)N1CCc2ccccc2C1`, 7.3%.
As to `O=[N+]([O-])c1cccc(S(=O)(=O)NCCNS(=O)(=O)c2cccc([N+](=O)[O-])c2)c1`, the “activity, negative = inhibition” value was -30.1%.
The same measure, in the same setting: the result for `Cc1cccc(C)c1NC(=O)c1ccccc1C(=O)O` reads -7.23%; that for `Cc1ncc(CO)c(C=O)c1O`, 4.86%.
For the compound `O=C1C(=O)c2ccccc2C(O)=C1C1CCC(c2ccc(Cl)cc2)CC1` (stereo not given), the Potency was 0.0028 µM (active).
Same read-out and setting: with `CCOC(=O)c1c(N)sc2c1CCN(Cc1ccccc1)C2` the figure was 5.01 µM (active).
Take `NC(N)=NCc1cccc(I)c1`: the “activity, negative = inhibition” value was -9.19%.
Same read-out and setting: the result for `COc1cc(O)c(C(=O)c2ccccc2)cc1S(=O)(=O)O` reads -16.9%; that for `Oc1ccc(Cl)cc1Cc1cc(Cl)ccc1O`, -25.2%.

The next assay concerns CP252. Described as above. The settings on record: P. falciparum in erythrocytes, SYBR Green DNA, 72 h; series mostly up to 28.7 µM; activity, negative = inhibition: at the top concentration. The essentials:
as §1
As to `CN1CCN(C2=Nc3ccccc3Sc3ccc(Cl)cc32)CC1`, the “activity, negative = inhibition” value was -24.1%.
On the same count and under the same terms, the result for `CN1CCN(c2cc3c(cc2F)c(=O)c(C(=O)O)cn3-c2ccc(F)cc2)CC1` reads -26.8%; that for `NCc1ccccc1Sc1ccccc1CO`, -21.8%.
Turning to `O=C(c1ccc(F)cc1)C1CCN(CCn2c(=S)[nH]c3ccccc3c2=O)CC1`, the Potency is 6.31 µM (active).
`CCc1ccc(C(=O)C(C)CN2CCCCC2)cc1` (stereo not given): the “activity, negative = inhibition” value was 1.22%.
On to `CCCN(CCc1cccs1)[C@H]1CCc2c(O)cccc2C1`, for which the Potency was 11.2 µM (active).
In the case of `Oc1c(Cl)cc(Cl)c(Cl)c1Cc1c(O)c(Cl)cc(Cl)c1Cl`, the Potency was 8.91 µM (active).
Regarding `C#C[C@]1(O)CC[C@H]2[C@@H]3CCC4=CC(=O)CC[C@@H]4[C@H]3CC[C@@]21CC`, the “activity, negative = inhibition” value was 2.06%.
Still for that read-out and setting: the result for `FC1(F)C(F)(F)C(F)(F)C2(F)C(F)(F)C(F)(F)C(F)(F)C(F)(F)C2(F)C1(F)F` (stereo not given) reads 12.1%.
Take `CC(C)[N+](C)(C)CC(O)COc1cccc2ccccc12` (stereo not given): the “activity, negative = inhibition” value is -27.2%.
The same measure, in the same setting: with `CCCc1ncc(C[n+]2ccccc2C)c(N)n1` the figure was 2.12% [at 12.8 µM]; with `O=C(O)C1(C(=O)O)CCC1.[NH2-].[NH2-].[Pt+2]`, 7.96%; with `O=C(Oc1cccc2cccnc12)c1ccccc1`, -9.83%.
On the same count and under the same terms, with `C[N+]1(C)CCC(=C(c2ccccc2)c2ccccc2)CC1` the figure was -15.1% [at 12.8 µM].
With `Cc1ccc(O)c([C@H](CCN(C(C)C)C(C)C)c2ccccc2)c1`, the Potency was 6.31 µM (active).
Take `O=C(O)c1ccc(S(=O)(=O)N(Cl)Cl)cc1`: the “activity, negative = inhibition” value was 0.222%.
Still for that read-out and setting: with `CN(C)CCC[C@@]1(c2ccc(F)cc2)OCc2cc(C#N)ccc21` the figure was -19.9%; with `N=C(N)N1CCc2ccccc2C1`, 2.64%.
For the compound `O=[N+]([O-])c1cccc(S(=O)(=O)NCCNS(=O)(=O)c2cccc([N+](=O)[O-])c2)c1`, the “activity, negative = inhibition” value is -12.5%.
On the same count and under the same terms, the result for `COc1ccc(C(=O)c2ccccc2)c(O)c1` reads 5.09%; that for `COc1cc(C(=O)N2CCCCCCC2)cc(OC)c1OC`, 10.6%.
The same measure, in the same setting: the result for `Cc1cccc(C)c1NC(=O)c1ccccc1C(=O)O` reads 2.68%; that for `CC(=O)NCCCCCC(=O)O`, 8.87%; that for `Cc1ncc(CO)c(C=O)c1O`, 2.09%.
For the compound `O=C1C(=O)c2ccccc2C(O)=C1C1CCC(c2ccc(Cl)cc2)CC1` (stereo not given), the Potency is 0.0032 µM (active).
In the case of `Cc1cccc(C)c1NC(=O)CN1CCCC1`, the “activity, negative = inhibition” value was 3.88%.
Turning to `CCOC(=O)c1c(N)sc2c1CCN(Cc1ccccc1)C2`, the Potency is 7.94 µM (active).
For the compound `CC(C)NCC(O)c1ccc2ccccc2c1` (stereo not given), the Potency was 11.2 µM (active).
On to `NC(N)=NCc1cccc(I)c1`, for which the “activity, negative = inhibition” value is -4.63%.
Same read-out and setting: the result for `COc1cc(O)c(C(=O)c2ccccc2)cc1S(=O)(=O)O` reads -6.58%.
Regarding `Oc1ccc(Cl)cc1Cc1cc(Cl)ccc1O`, the Potency is 12.6 µM (active).

Values taken from PubChem BioAssay (NCATS).
